A selection: hits, their analogues and other compounds. The true share with any hit is near 5.4%.
CSC inhib = cancer stem cell viability inhibitors, primary screen, luminescence; cancer stem cell-like cells viability; inhibition, % at 7.5 µM; actives 1.1% (n = 300,000); in the data active = inhibition above about 75%; inconclusive = no clear call, values can overlap the other calls; tested in HMLE shEcad cells
PP1 counter = PP1-alpha phosphatase inhibitors, primary screen, counter-screen for PP5 inhibitor project, biochemical, fluorescence, OMFP substrate, single point. purified PP1alpha. inhibition, % at 6.7 µM. actives 0.9% (n = 320,000). AID 2235, 2010;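 active = inhibition above the mean inhibition of all tested compounds plus 3 SD, computed separately for each screening campaign, cut at about 15% in these data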
Target sequence (P62136 whole entry, looked up): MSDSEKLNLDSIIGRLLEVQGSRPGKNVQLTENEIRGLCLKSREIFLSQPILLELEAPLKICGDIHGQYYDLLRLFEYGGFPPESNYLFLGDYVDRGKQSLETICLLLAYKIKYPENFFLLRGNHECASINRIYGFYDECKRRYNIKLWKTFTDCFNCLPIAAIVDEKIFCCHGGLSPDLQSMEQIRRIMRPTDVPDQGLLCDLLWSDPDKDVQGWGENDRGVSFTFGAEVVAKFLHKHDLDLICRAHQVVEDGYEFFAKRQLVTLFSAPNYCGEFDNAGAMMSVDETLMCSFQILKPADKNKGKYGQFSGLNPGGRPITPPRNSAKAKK
ALR H2O2 inh = inhibitors of human ALR sulfhydryl oxidase, primary screen, biochemical, H2O2 detection, HRP-luminol luminescence, single point | FAD-linked sulfhydryl oxidase ALR (Homo sapiens), P55789 | purified ALR, DTT oxidation | inhibition, % (concentration not given with the values) | actives 3.8% (n = 290,000) | AID 485317, 2010;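 active = mean replicate inhibition above about 79%, with every replicate also reaching it, limit read from the data; inconclusive = only one of the two criteria met; inactive = mean below limit and not every replicate reaching it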
Target sequence (P55789 whole entry, looked up): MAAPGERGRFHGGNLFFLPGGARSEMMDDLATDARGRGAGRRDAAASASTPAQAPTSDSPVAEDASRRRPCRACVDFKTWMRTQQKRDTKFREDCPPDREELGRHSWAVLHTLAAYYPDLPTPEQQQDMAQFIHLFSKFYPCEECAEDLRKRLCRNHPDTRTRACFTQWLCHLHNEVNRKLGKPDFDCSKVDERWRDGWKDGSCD
Calb FLC = C. albicans growth inhibition with fluconazole, primary screen, CaCi-2 strain, Alamar Blue fluorescence | C. albicans CaCi-2 (fluconazole-resistant clinical isolate) + fluconazole, 48 h | growth inhibition, % (test concentration not listed) | actives 0.57% (n = 300,000) | AID 1979, 2009;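 active = growth inhibition above about 58% in most replicates, limit read from the data, passing the limit was not always enough; inconclusive = exactly half the replicates above a set limit; inactive = most replicates below a set limit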;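 also: all wells also contain fluconazole at 8 µg/ml as a sub-toxic cotreatment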
PP5 inh = PP5 phosphatase inhibitors, primary screen, biochemical, fluorescence. purified PP5c, OMFP substrate fluorescence. Serine/threonine-protein phosphatase 5 (Homo sapiens), P53041. actives 0.18% (n = 320,000). inhibition, % at 6.7 µM;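 active = inhibition above the campaign's mean inhibition across all tested compounds plus 3 SD, cut at about 9.5% in these data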
Numbers stand for hits.

`Cc1ccccc1NC(=O)CN1CCOCC1` gave CSC inhib inactive, ALR H2O2 inh inactive and Calb FLC inactive.
CCOc1nc(-c2ccc(Cl)cc2Cl)ccc1C#N was read as CSC inhib inactive, PP1 counter inactive, ALR H2O2 inh inactive, Calb FLC inactive and PP5 inh inactive.
Cc1ccc2nc(NC(=O)CCNS(=O)(=O)c3cccs3)sc2c1 was read as CSC inhib inactive, PP1 counter inactive, Calb FLC inactive and PP5 inh inactive.
For Cc1ccc(C)c(NC(=O)NNC(=O)c2cc3ccccc3cc2O)c1 the results were CSC inhib inactive, PP1 counter inactive, ALR H2O2 inh inactive, Calb FLC inactive and PP5 inh inactive.
Screening O=C(c1cnn(C(=O)c2cccc(S(=O)(=O)N3CCOCC3)c2)c1)c1cc(Cl)cc(Cl)c1O returned CSC inhib inactive, PP1 counter inactive, Calb FLC inactive and PP5 inh inactive.
Cc1nn(C)c(Sc2ccccc2N)c1[N+](=O)[O-] was read as CSC inhib inactive, PP1 counter inactive, ALR H2O2 inh 97.8, Calb FLC inactive and PP5 inh inactive.
For O=c1c2ccccc2sc2ccc(NCCCN3CCOCC3)cc12 the results were CSC inhib inactive, PP1 counter inactive, ALR H2O2 inh inactive, Calb FLC inactive and PP5 inh inactive.
Screening COc1cc(CNc2ccc(N3CCN(C(C)=O)CC3)cc2)ccc1OCc1ccc(F)cc1 returned CSC inhib inactive, PP1 counter inactive, ALR H2O2 inh 99, Calb FLC inactive and PP5 inh inactive.
For O=C(c1cc(COc2cccc(C(F)(F)F)c2)on1)N1C[C@H]2CC[C@H]1C2 the results were CSC inhib inactive, PP1 counter inactive, ALR H2O2 inh inactive, Calb FLC inactive and PP5 inh inactive.
`Nc1c(S(=O)(=O)c2ccccc2)c2nc3ccccc3nc2n1C1CC1` gave CSC inhib inactive, PP1 counter inactive, ALR H2O2 inh 98.5, Calb FLC inactive and PP5 inh inactive.
`CN(C)C(CNC(=O)/C=C/c1cccc(Cl)c1)c1ccccc1` (stereo not drawn) gave CSC inhib inactive, PP1 counter inactive, ALR H2O2 inh inactive, Calb FLC inactive and PP5 inh inactive.
CCOC(=O)C1=C(CSc2nc3c(cc2C#N)CCC3)OC(N)=C(C#N)C1c1ccccc1 (stereo not drawn) was read as CSC inhib inactive, PP1 counter inactive, ALR H2O2 inh inactive, Calb FLC inactive and PP5 inh inactive.
Screening CCOC(=O)N1CCN(C(=O)CN(c2cc(C(F)(F)F)ccc2Cl)S(C)(=O)=O)CC1 returned CSC inhib inactive, PP1 counter inactive, ALR H2O2 inh inactive, Calb FLC inactive and PP5 inh inactive.
For COc1ccc(/C=N/Nc2ccccn2)cc1OC the results were CSC inhib inactive, PP1 counter inactive, ALR H2O2 inh 98.7, Calb FLC inactive and PP5 inh inactive.
COc1ccc(C2CC(c3ccc(F)cc3)n3nc(NC(=O)c4ccco4)nc3N2)cc1 (stereo not drawn) was read as CSC inhib inactive, PP1 counter inactive, ALR H2O2 inh inactive, Calb FLC inactive and PP5 inh inactive.
For Cc1cc(N2CCOCC2)nc2cc(O)ccc12 the results were CSC inhib inactive, PP1 counter inactive, ALR H2O2 inh inactive, Calb FLC inactive and PP5 inh inactive.
Screening CCN(CC)c1ccc(NC2=C(Cl)C(=O)c3ccccc3C2=O)cc1 returned CSC inhib 106, PP1 counter inactive, ALR H2O2 inh inactive and PP5 inh inactive.
For COc1cc(-c2n[nH]c(=S)n2C(C)c2ccccc2)cc(OC)c1OC (stereo not drawn) the results were CSC inhib inactive, PP1 counter inactive, ALR H2O2 inh 93, Calb FLC inactive and PP5 inh inactive.
Screening COC(=O)c1ccc(/C=C(\C#N)C(=O)NC(C)c2ccccc2)cc1 (stereo not drawn) returned CSC inhib inactive, PP1 counter inactive, ALR H2O2 inh 87, Calb FLC inactive and PP5 inh inactive.
CN(C)c1ccc(/C=N\Nc2ccccn2)cc1 was read as CSC inhib inactive, PP1 counter inactive, ALR H2O2 inh inconclusive, Calb FLC inactive and PP5 inh inactive.
`CCOC(=O)c1c(C)[nH]c(C(=O)CSc2nnc(Nc3ccccc3F)s2)c1C` gave CSC inhib inactive, PP1 counter 17, Calb FLC inactive and PP5 inh inactive.
For COc1ccc(CCNc2ncnc3sc(C)cc23)cc1OC the results were CSC inhib inactive, ALR H2O2 inh inactive and Calb FLC 107.
COc1ccc(NC2CCCN(C(=O)CCCn3cncn3)C2)cc1 (stereo not drawn) was read as CSC inhib inactive, PP1 counter inactive, ALR H2O2 inh 98.9, Calb FLC inactive and PP5 inh inactive.
CCOC(=O)c1c(N)sc(C(N)=O)c1C was read as CSC inhib inactive, PP1 counter inactive, ALR H2O2 inh inactive, Calb FLC inactive and PP5 inh inactive.
COCCNC(=O)CCSc1nc(-c2ccc(OC)cc2)cc(C(F)(F)F)n1 was read as CSC inhib inactive, PP1 counter inactive, ALR H2O2 inh inactive, Calb FLC inactive and PP5 inh inactive.
For CC(=O)CSc1ncnc2sc3c(c12)CCC3 the results were CSC inhib inactive, PP1 counter inactive, ALR H2O2 inh 94, Calb FLC inactive and PP5 inh inactive.
Screening Cc1ccc(C)c(S(=O)(=O)Nc2ccc(O)cc2)c1 returned CSC inhib inactive, PP1 counter inactive, ALR H2O2 inh inactive, Calb FLC inactive and PP5 inh inactive.
Screening CCOc1ccc(NC(=O)C(=O)N/N=C\c2ccc(CNS(=O)(=O)c3ccccc3)o2)cc1 returned CSC inhib inactive, PP1 counter inactive, ALR H2O2 inh inactive, Calb FLC inactive and PP5 inh inactive.
Screening COc1cc(/C=N\NC(=O)c2ccc(Cn3cc(Br)c([N+](=O)[O-])n3)o2)cc(OC)c1O returned CSC inhib inactive, PP1 counter inactive, ALR H2O2 inh 99.8, Calb FLC inactive and PP5 inh inactive.
CCOC(=O)CSC1=Nc2ccccc2C2=NC(CC(=O)NCc3ccccc3)C(=O)N12 (stereo not drawn) was read as CSC inhib inactive, PP1 counter inactive, ALR H2O2 inh 98.1, Calb FLC inactive and PP5 inh inactive.
`CC(=O)c1ccc(-c2ccc(/C=C(/Sc3n[nH]c(C)n3)C(=O)O)o2)cc1` gave CSC inhib inactive, PP1 counter 16.3, ALR H2O2 inh inactive, Calb FLC inactive and PP5 inh inactive.
`Oc1ccc(NC(=S)N=Nc2c(O)[nH]c3ccc(Br)cc23)cc1` gave Calb FLC inactive.
For O=C(NCc1ccc(Cl)cc1Cl)c1ccc2nc[nH]c2c1 the results were CSC inhib inactive, PP1 counter inactive, ALR H2O2 inh inactive, Calb FLC inactive and PP5 inh inactive.
Screening COc1cc(C(=O)NCC(=O)n2nc(C)cc2C)cc(OC)c1OC returned CSC inhib inactive, PP1 counter inactive, Calb FLC inactive and PP5 inh inactive.
